Results filed as inconclusive are left out. Where a call stands in place of a potency, no number is given. Active and inactive are the calls of the source. The call rests on the fitted dose curve; in most records, active means well fitted inhibition curve with a large enough effect; inconclusive means small, poorly fitted or top-dose-only effect; inactive means flat fitted curve, though single readings scatter.
Biological target: Calcium and integrin-binding protein 1 (Homo sapiens) (UniProt Q99828)
Experiment: Primary qHTS for Identification of Calcium Integrin Binding Protein 1 (CIB1) Competitor (AID 1508620); further: top concentration of the series differs between compounds
Settings: CIB1-GST / FITC-alphaIIb peptide fluorescence polarization; series mostly up to 114 µM
Method in brief: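 Fluorescence polarization competition: GST-tagged CIB1 (1 uM final) preincubated with compound 15 min at room temperature, then FITC-labelled alphaIIb peptide (100 nM final) added. After 15 min at room temperature, polarization read at Ex 480/Em 540.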

Calcium and integrin-binding protein 1 (Homo sapiens), sequence (Q99828 whole entry, looked up): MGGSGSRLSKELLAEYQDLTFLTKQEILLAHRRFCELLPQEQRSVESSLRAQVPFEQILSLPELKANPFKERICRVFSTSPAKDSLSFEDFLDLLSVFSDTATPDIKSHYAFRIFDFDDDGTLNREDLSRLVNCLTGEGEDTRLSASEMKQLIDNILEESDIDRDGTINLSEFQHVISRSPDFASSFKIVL

Row | Compound | Potency
1 | C/C=C/C(O)C1OC(=O)CC1Nc1ccc(C(=O)O)cc1 (configuration not stated) | inactive
2 | O=C(NCc1ccc(F)cc1)C(=O)c1c[nH]c2ccccc12 | inactive
3 | Cc1ccc(C(=O)N(CCCN)C(c2oc3cc(Cl)ccc3c(=O)c2Cc2ccccc2)C(C)C)cc1 (configuration not stated) | inactive
4 | CC12CCC(OC3OC(CO)C(O)C(OC4OC(CO)C(O)C(O)C4O)C3O)CC1=CCC1C2CCC2(C)/C(=C3/COC(=O)C3)CCC12O (configuration not stated) | inactive
5 | Cc1ccc(S(=O)(=O)c2ccc([N+](=O)[O-])o2)cc1 | inactive
6 | CC1(C)CC(=O)C2=C(C1)NC(=S)NC2c1cccc(O)c1 (configuration not stated) | inactive
7 | COc1ccc([C@H]2CNC(=O)C2)cc1OC1CCCC1 | inactive
8 | C=C1CC[C@@H]2[C@@](C)(CO[C@@H]3O[C@H](CO)C(O)[C@H](O)C3O)[C@H](O)CC[C@@]2(C)[C@@H]1CC/C(C)=C/CO (some centres not stated) | inactive
9 | COCC1OC(OC(C)(C)C2CCC3(C)C=C(C4CCC5C4(C)CC(O)C4OC(C(C)(C)OC6OC(CO)C(O)C(O)C6NC(C)=O)CCC45C)CCC3O2)C(NC(C)=O)C(O)C1O (configuration not stated) | inactive
10 | CC1=CC(=O)CC(C)(C)[C@H]1/C=C/C(CO)O[C@@H]1O[C@H](CO)[C@@H](O)[C@H](O)[C@H]1O (some centres not stated) | inactive
11 | CC1(C)CC[C@]2(C(=O)O[C@@H]3O[C@H](CO)[C@@H](O)[C@H](O)[C@H]3O)CC[C@]3(C)C(=CCC4[C@@]5(C)C[C@@H](O)[C@H](O)[C@](C)(C(=O)O)C5CC[C@]43C)C2C1O (some centres not stated) | inactive
12 | CC1(O)CC(O)C2(O)C=COC(O[C@@H]3O[C@H](CO)[C@@H](O)[C@H](O)[C@H]3O)C12 (some centres not stated) | inactive

From PubChem BioAssay (NCATS)
